Drawing on publication PMC10668032, “Altered binding affinity of SIX1-Q177R correlates with enhanced WNT5A and WNT pathway effector expression in Wilms tumor”, this text covers binding signal for 110 sequences.

In all, about 33,000 sequences were measured (“e-score”: median about -0.05, highest 2% from about 0.38 on). The list comes from a sample in which the highest values are over-represented; it also holds similar and randomly drawn sequences.

For this test, the target named is T1, SIX1-Q177R homeodomain (human, UniProt Q15475 108-198, Q177R).
T1 sequence: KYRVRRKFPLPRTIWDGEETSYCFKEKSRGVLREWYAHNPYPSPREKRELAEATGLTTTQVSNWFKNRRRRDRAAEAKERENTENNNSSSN
As to the kind of experiment: universal protein binding microarray; Universal all-10-mer PBM (8x60K, AMADID 030236), 300 nM GST-tagged protein, Alexa Fluor 488 anti-GST; buffer, salt, pH and temperature not stated (as in Berger); high values mean tight binding. The note with it: protein: ivt; tags: N-terminal GST; dsDNA, one strand shown. In a few lines: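 After in vitro transcription/translation, GST-tagged homeodomains were quantified against a recombinant GST standard curve by anti-GST western blot. They were then placed in duplicate at 300 nM final concentration on universal 'all 10-mer' protein binding microarrays of 8×60K format.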
On to CACTTTAC, for which the binding signal amounted to 0.221 ± 0.0328 E-score.

Turning to ACTCCATA, the binding signal came out at 0.2012 ± 0.000827 E-score.

In the case of ATACCCTA, the binding signal turned out to be 0.312 ± 0.0168 E-score.

As to GGTTTACA, the binding signal was 0.16 ± 0.0137 E-score.

As for AATTTACA, the binding signal amounted to 0.182 ± 0.0161 E-score.

Consider GTGTACGA, for which the binding signal was 0.43943 ± 0.000382 E-score.

Consider GGGACACC, for which the binding signal was determined as 0.478 ± 0.0106 E-score.

For CACTACCA, the binding signal turned out to be 0.227 ± 0.00878 E-score.

Regarding CCAAGCCC, the binding signal was found to be 0.155 ± 0.0141 E-score.

On to CCTACCCC, for which the binding signal amounted to 0.227 ± 0.00219 E-score.

On to AACACTAT, for which the binding signal was 0.295 ± 0.0435 E-score.

Regarding GCATACAC, the binding signal was 0.406 ± 0.00565 E-score.

On to ACACCACC, for which the binding signal was found to be 0.4809 ± 0.000976 E-score.

Take CACGGACA: the binding signal amounted to 0.298 ± 0.0109 E-score.

As for CACTTACC, the binding signal was found to be 0.224 ± 0.032 E-score.

On to ACCGAGTG, for which the binding signal is 0.363 ± 0.0115 E-score.

For the sequence AACACCTG, the binding signal came out at 0.44457 ± 0.000354 E-score.

For the sequence ACCCCAGA, the binding signal turned out to be 0.201 ± 0.039 E-score.

Take AGGGGTCA: the binding signal was 0.28 ± 0.00906 E-score.

Turning to AGACTCGG, the binding signal stood at 0.16 ± 0.0294 E-score.

As for CTGTGTAA, the binding signal worked out at 0.153 ± 0.011 E-score.

Regarding CCACACTC, the binding signal worked out at 0.308 ± 0.014 E-score.

For GGTCGTAC, the binding signal came to 0.224 ± 0.0297 E-score.

With AGAAACAC, the binding signal worked out at 0.408 ± 0.0147 E-score.

On to CCGACACG, for which the binding signal was 0.418 ± 0.0317 E-score.

Consider CAGTACCG, for which the binding signal came to 0.185 ± 0.0235 E-score.

In the case of AGTGTGTC, the binding signal stood at 0.283 ± 0.029 E-score.

With CGGGGTGA, the binding signal was 0.166 ± 0.0603 E-score.

Regarding GGCAACAC, the binding signal was determined as 0.4138 ± 0.00188 E-score.

AGGGGTAG: the binding signal turned out to be 0.269 ± 0.00879 E-score.

On to ATACTCTC, for which the binding signal is 0.158 ± 0.0315 E-score.

With AGGGCGTG, the binding signal stood at 0.169 ± 0.0301 E-score.

As for CACCTTGC, the binding signal stood at 0.258 ± 0.0162 E-score.

For GATACCTA, the binding signal was 0.3275 ± 0.000891 E-score.

Take AATCGACA: the binding signal was 0.173 ± 0.025 E-score.

In the case of TGTATACA, the binding signal came out at 0.283 ± 0.0331 E-score.

Consider ATCCGATC, for which the binding signal is 0.213 ± 0.0309 E-score.

On to GTAGTACA, for which the binding signal stood at 0.277 ± 0.0241 E-score.

For CCGTGTTC, the binding signal was determined as 0.384 ± 0.0141 E-score.

For CTGGACAC, the binding signal came out at 0.406 ± 0.0173 E-score.

With AGTGTCTG, the binding signal turned out to be 0.302 ± 0.0115 E-score.

As to GCGACACC, the binding signal was 0.487 ± 0.00655 E-score.

For the sequence CGCCGTGC, the binding signal came to 0.188 ± 0.0146 E-score.

Regarding CACCTTAG, the binding signal worked out at 0.286 ± 0.00858 E-score.

With GGCTACAC, the binding signal was 0.4245 ± 0.0031 E-score.

Regarding AGTGCACC, the binding signal is 0.28 ± 0.00682 E-score.

GCTGTGGA: the binding signal amounted to 0.17 ± 0.0188 E-score.

For the sequence ACACCCTG, the binding signal stood at 0.4727 ± 0.000955 E-score.

For AACACACC, the binding signal was 0.395 ± 0.0142 E-score.

On to AGAAGGTG, for which the binding signal is 0.302 ± 0.0205 E-score.

As for AACGTGTA, the binding signal is 0.353 ± 0.0523 E-score.

AAGCGTGT: the binding signal was determined as 0.378 ± 0.00665 E-score.

With CCAGTTTA, the binding signal is 0.227 ± 0.00151 E-score.

Take CTAGACAC: the binding signal was found to be 0.393 ± 0.0124 E-score.

Take ACACGAAA: the binding signal is 0.302 ± 0.0196 E-score.

For the sequence CACACTGC, the binding signal was 0.258 ± 0.0222 E-score.

In the case of AATTACAC, the binding signal turned out to be 0.433 ± 0.0394 E-score.

With CGACACAA, the binding signal was determined as 0.201 ± 0.104 E-score.

Take GACCCCTA: the binding signal stood at 0.203 ± 0.0141 E-score.

As for CACACTTC, the binding signal came to 0.205 ± 0.0263 E-score.

With AGTGTCCG, the binding signal came to 0.365 ± 0.00508 E-score.

As for ACACTATG, the binding signal is 0.328 ± 0.0294 E-score.

As for CTCGGGTC, the binding signal worked out at 0.155 ± 0.0227 E-score.

Consider CCTGACCC, for which the binding signal was found to be 0.159 ± 0.0403 E-score.

For the sequence CCCTTTGC, the binding signal came out at 0.219 ± 0.0339 E-score.

Take CCTCACAC: the binding signal came to 0.279 ± 0.0153 E-score.

AAAAACAC: the binding signal came to 0.368 ± 0.0203 E-score.

Regarding CGGGGTTC, the binding signal was found to be 0.201 ± 0.0287 E-score.

In the case of GTATCCTA, the binding signal was 0.187 ± 0.00559 E-score.

Turning to CCGCCCGA, the binding signal stood at 0.174 ± 0.00646 E-score.

In the case of GCACCATA, the binding signal came to 0.174 ± 0.00986 E-score.

In the case of GTGTTTGA, the binding signal turned out to be 0.35 ± 0.00533 E-score.

ACACATGG: the binding signal was 0.185 ± 0.0286 E-score.

Turning to CGTGTTAA, the binding signal was found to be 0.391 ± 0.0262 E-score.

CCGTGTCG: the binding signal worked out at 0.441 ± 0.0221 E-score.

As for GAGTGTCC, the binding signal turned out to be 0.406 ± 0.00513 E-score.

As for CCGGTTAC, the binding signal came out at 0.1852 ± 0.000205 E-score.

As for AGACACGC, the binding signal was found to be 0.346 ± 0.00786 E-score.

Take CACCCAAC: the binding signal is 0.301 ± 0.0371 E-score.

On to CACTATCC, for which the binding signal was determined as 0.196 ± 0.0388 E-score.

For the sequence AAACACCC, the binding signal worked out at 0.45 ± 0.00506 E-score.

Regarding CCGACCAG, the binding signal worked out at 0.161 ± 0.0337 E-score.

Regarding CGCCACCC, the binding signal was found to be 0.19 ± 0.0435 E-score.

Regarding CATCCACA, the binding signal worked out at 0.177 ± 0.00969 E-score.

Consider CAACGCCA, for which the binding signal amounted to 0.175 ± 0.0166 E-score.

As for CGGGCGAC, the binding signal was found to be 0.215 ± 0.0122 E-score.

Consider AAAGAGTG, for which the binding signal is 0.186 ± 0.0198 E-score.

Turning to CCCTAACA, the binding signal came out at 0.181 ± 0.028 E-score.

As to CCCGGGGA, the binding signal was 0.206 ± 0.0149 E-score.

For CACCTTCC, the binding signal came out at 0.307 ± 0.017 E-score.

In the case of AGGGATCG, the binding signal came out at 0.216 ± 0.00653 E-score.

Regarding ACACCGCC, the binding signal was determined as 0.4737 ± 0.0034 E-score.

For the sequence AGTGTTCA, the binding signal is 0.343 ± 0.0114 E-score.

On to GGGGTACC, for which the binding signal stood at 0.247 ± 0.0225 E-score.

Regarding CTTGACCC, the binding signal was determined as 0.201 ± 0.00951 E-score.

Regarding CACGGTGG, the binding signal amounted to 0.26 ± 0.0142 E-score.

Turning to AGGACACT, the binding signal is 0.3795 ± 0.00235 E-score.

With CATACACA, the binding signal stood at 0.205 ± 0.0341 E-score.

As to CCAGGATA, the binding signal is 0.2169 ± 0.00146 E-score.

Turning to CTTGATAC, the binding signal was determined as 0.195 ± 0.0457 E-score.

On to ATACTCCC, for which the binding signal turned out to be 0.162 ± 0.0435 E-score.

Regarding ACCGCCCC, the binding signal stood at 0.157 ± 0.0585 E-score.

Consider GTGTGTGA, for which the binding signal was 0.229 ± 0.0436 E-score.

As to ACGTGTGA, the binding signal is 0.293 ± 0.00636 E-score.

For ACTGGTAT, the binding signal is 0.2685 ± 0.000262 E-score.

With TAACACAA, the binding signal was determined as 0.216 ± 0.0241 E-score.

On to AAACCCCG, for which the binding signal is 0.231 ± 0.0422 E-score.

In the case of AGACGGTG, the binding signal amounted to 0.23 ± 0.0191 E-score.

In the case of AGGGGGTC, the binding signal is 0.271 ± 0.0446 E-score.

As for CGACACAG, the binding signal worked out at 0.251 ± 0.0668 E-score.
